LmPK inhibitor – LmPK (Leishmania mexicana) enzyme inhibition; 0.37% of 290,000 active; purified LmPK, Kinase-Glo ATP luminescence, 1 h; Q27686; Potency, µM (highest dose often 57.5 µM), inactives show at the top dose activity change, negative = inhibition, usual class: inhibitors; active means well fitted curve in the direction sought with a large enough effect; an effect the other way counts as inactive or inconclusive; further: potency means the concentration at half of the fitted maximal effect; on the % scale 0 is the no-effect control and ±100 the full control effect
Target sequence (Q27686 whole entry, looked up): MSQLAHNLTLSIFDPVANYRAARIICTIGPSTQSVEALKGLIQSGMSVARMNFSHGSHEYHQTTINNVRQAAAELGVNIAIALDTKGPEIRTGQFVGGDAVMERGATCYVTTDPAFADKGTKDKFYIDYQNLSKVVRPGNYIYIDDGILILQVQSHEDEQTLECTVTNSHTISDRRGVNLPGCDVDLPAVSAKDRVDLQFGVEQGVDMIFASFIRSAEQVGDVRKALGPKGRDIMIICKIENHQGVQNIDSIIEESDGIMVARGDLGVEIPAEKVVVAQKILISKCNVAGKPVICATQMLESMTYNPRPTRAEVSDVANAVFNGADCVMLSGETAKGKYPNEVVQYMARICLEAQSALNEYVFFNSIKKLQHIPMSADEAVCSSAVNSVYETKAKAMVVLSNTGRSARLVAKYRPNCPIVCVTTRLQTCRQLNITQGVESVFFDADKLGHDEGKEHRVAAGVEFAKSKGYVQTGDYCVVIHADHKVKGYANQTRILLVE
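Purified LmPK (0.1 nM) converted ADP (0.1 mM) to ATP with PEP (0.5 mM) in imidazole buffer pH 7.2 with KCl and MgCl2, 1 h at room temperature. ATP was read by Kinase-Glo luminescence; data normalized to uninhibited and no-enzyme controls.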
SARS PLP yeast – inhibitors of SARS-CoV papain-like protease in yeast. AID 485353. 0.19% of 330,000 active. Potency, µM (doses to about 32.9 µM), without a hit: at the top dose activity, positive = growth rescue, most hits filed as activators. S. cerevisiae expressing SARS-CoV PLpro, growth rescue; further: potency means the concentration at half of the fitted maximal effect; 0% is about no effect; nearly all actives have a fitted effect of over 55% in size
NS1 inh – inhibitors of influenza NS1 protein function | 0.4% of 270,000 active | AID 2326 | Potency, µM (titrated, usually from 46.1 µM), inactives show top-dose activity, positive = more growth; further: potency means the concentration at half of the fitted maximal effect; actives are rising curves; nearly all actives have a fitted effect of over 50% in size
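In this qHTS, NS1 from influenza A is expressed in budding yeast, where it slows growth. Cells are switched from glucose to 2% galactose medium (pH 6.0, -URA), treated with compound, and growth recovery is read at OD600.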
Cycloheximide cs – affects cycloheximide protein synthesis inhibition readout, counter-screen; 12% of 300,000 active; cell reporter, cycloheximide protein synthesis inhibition counterscreen; max response, %; AID 2314; in the data active means max response mostly above about 13%, no sharp cut-off; inactive means mostly below about 14%; further: read at 38.3 µM for the half of the compounds with a filed dose; 0% is about no effect
Tb PYK inh – T. brucei pyruvate kinase inhibition. TbPYK enzyme, Kinase-Glo Plus ATP luminescence, 45 min. Potency, µM (top dose mostly 76.8 µM), inactives show top-dose activity, negative = inhibition, most hits filed as inhibitors. 0.12% of 410,000 active; active means well fitted curve in the direction sought with a large enough effect; an effect the other way counts as inactive or inconclusive; further: potency means the concentration at half of the fitted maximal effect; on the % scale 0 is the no-effect control and ±100 the full control effect; nearly all actives have a fitted effect of over 50% in size
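T. brucei PYK with substrate was exposed to pin-transferred compounds across a concentration series, then started with 130 uM ADP (final). After 45 min at room temperature, Kinase-Glo Plus luminescence was read, normalized and curve-fitted.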
Shiga toxin inh – Shiga toxin inhibition. Vero cells, Shiga toxin protein synthesis inhibition reporter. inhibition, % at 38.7 µM. 9.2% of 290,000 active. AID 2315; in the data active means inhibition mostly above about 28%, no sharp cut-off; inactive means mostly below about 43%; further: 0% is about no effect
Active calls of the source: *; ? = inconclusive; · = not tested or not shown; + = active, no number. The sample as a whole holds a higher share of hits than the screen did. Unless noted, the call rests on the fitted dose curve.

SMILES	LmPK inhibitor	SARS PLP yeast	NS1 inh	Cycloheximide cs	Tb PYK inh	Shiga toxin inh
COc1cc(/C=N/N(C)S(=O)(=O)c2ccc(C)cc2)cc([N+](=O)[O-])c1O	-1%	-2%	5%	-1	-5%	-2
COc1cc(C(=O)NC(C)Cc2cccs2)cc(OC)c1OC (centres undefined)	4%	1%	·	-3	1%	-5
Cc1ccc(C(=O)Nc2nnc(COCCO)s2)cc1	·	·	·	·	5%	·
Cc1ccc(C(=O)NC2=NCCS2)cc1	-16%	-2%	2%	34*	·	85*
O=C(CCCc1ccccc1)c1ccccc1	-10%	-15%	1%	46*	-15%	97*
Cc1ccc(C(=O)Nc2ccc3cn[nH]c3c2)cc1S(=O)(=O)N1CCOCC1	3%	1%	3%	21*	0%	49*
O=C(CNC(=O)c1ccccc1)OCc1cc(=O)n2nc(C3CC3)sc2n1	·	·	·	·	-2%	·
Cc1ccc(C)c(Nc2cc(C)nc3ccccc23)c1	·	·	·	·	1%	·
O=C(COc1ccc2ccccc2c1)NC1CC1	-1%	4%	-91%	43*	4%	70*
C=CCn1cnc2c(NCc3ccccc3)ncnc21	4%	5%	2%	50*	1%	91*
COc1ccc(N2C(=O)c3ccccc3NC23CCCCC3)cc1	?	0%	-7%	26*	-4%	52
Cc1ccc(C(=O)NCc2ccc3c(c2)OCO3)cc1C	-2%	-3%	-7%	35*	2%	55*
CC(=O)c1ccc(N2CCN(C(=O)C3CCN(S(=O)(=O)c4cccc5nonc45)CC3)CC2)cc1	·	·	·	·	1%	·
O=C(CCN1C(=O)C2C3C=CC(C3)C2C1=O)NCCc1ccccc1 (centres undefined)	-2%	-7%	-5%	9.7*	-3%	19
O=S(=O)(NCCC1=CCCCC1)c1ccc(Br)cc1	1%	1%	-48%	-3	-6%	-4
CCOC(=O)Cc1ccc(NC(=O)c2cccc([N+](=O)[O-])c2)cc1	-15%	-1%	-1%	21*	-5%	62*
NS(=O)(=O)c1ccc(NC(=S)NC2CCCCC2)cc1	-3%	1%	4%	6	?	26
Cc1cc(C(=O)N/N=C/c2c[nH]c3ccccc23)c(C)o1	0%	14%	-10%	27*	16%	26
Cc1ccc(Nc2nc(CSc3nnc(-c4cccnc4)n3-c3ccccc3C)cs2)cc1	-4%	10%	?	24*	-11%	41
Cc1cc(C(=O)Cn2nnc3ccccc3c2=O)c(C)n1-c1c(C)n(C)n(-c2ccccc2)c1=O	4%	-2%	16%	-2	-9%	-12
O=C(OC1CCCCC1)c1cc2ccccc2oc1=O	-15%	-1%	-6%	43*	-8%	79*
O=C(Nc1nccs1)c1ccc(-c2ccc(Cl)cc2)o1	-4%	1%	1%	51*	-9%	94*
O=C(c1ccccc1)c1cccc(NC(=O)c2ccco2)c1	-11%	-8%	-107%	24*	-1%	60*
O=C1c2ccccc2NC(c2ccccc2)N1c1ccc(O)cc1 (centres undefined)	3%	1%	-6%	-2	1%	36
CSC1=NCCN1C(=O)c1ccc(Br)o1	9%	21%	?	39*	-4%	92*
SMILES	LmPK inhibitor	SARS PLP yeast	NS1 inh	Cycloheximide cs	Tb PYK inh	Shiga toxin inh
CC(C)(C)c1nnc(NC(=S)Nc2ccccc2)s1	-3%	0%	-5%	37*	-5%	115*
NC(=O)C(c1ccc(F)cc1)c1ccc(C(=O)c2ccccc2)cc1 (centres undefined)	4%	-1%	-5%	-3	-3%	-14
CCOC(=O)c1c(S(=O)(=O)N2CCN(c3cc(Cl)ccc3C)CC2)c(C)n(C)c1C	·	·	·	·	0%	·
c1ccc(-n2ncc3c(NCC4CCCO4)ncnc32)cc1 (centres undefined)	0%	2%	9%	-2	-2%	-4
O=C(/C=C/c1ccc2c(c1)OCO2)Nc1ccc(Cl)cn1	1%	-7%	·	34*	-6%	78*
Cc1cccc(N2CCN(C(=O)c3cn(C)c4ccc(S(=O)(=O)N(C)C)cc4c3=O)CC2C)c1 (centres undefined)	·	·	·	·	-9%	·
C/C(=N\Nc1nc(C(=O)O)cs1)c1ccccc1	4%	25%	·	23*	-2%	29
CCN(CC)S(=O)(=O)c1cc(C(=O)Nc2cc(C)on2)ccc1Cl	-4%	6%	2%	18	-4%	-5
O=C1c2ccccc2NC(c2cccc(O)c2)N1O (centres undefined)	7%	1%	1%	16*	-9%	26
Cc1nc(NC(=O)C2CC2)sc1C(=O)Nc1ccccc1Cl	-6%	-5%	-2%	33*	0%	19
COc1ccccc1CCNC(=O)C1CC(=O)N(c2ccccc2F)C1 (centres undefined)	·	·	·	·	6%	·
COc1ccc(CNc2nc(NCc3ccc(OC)cc3)n(C(=O)c3ccccc3[N+](=O)[O-])n2)cc1	-4%	-5%	?	26*	-1%	75*
O=C(NCC1CCCO1)c1c(O)c2c([nH]c1=O)CCCC2 (centres undefined)	-2%	-7%	-3%	13*	3%	29
Cc1ccc(Nc2nc(-c3cccs3)cs2)nc1	-28%	-1%	5%	31*	-8%	53
C/C(=N\NC(=O)c1ccc(C(=O)N/N=C(\C)c2ccco2)o1)c1ccco1	-3%	4%	6%	2	-9%	-3
CCCCCn1c(=O)[nH]c2cc(C(=O)N3CCN(c4cccc(C(F)(F)F)c4)CC3)ccc2c1=O	·	·	·	·	6%	·
CSc1nc(N)c(C(=O)NC2CCCCC2)s1	1%	0%	-5%	38*	-1%	75*
CCCc1cc(C(=O)Nc2ccn(Cc3ccc(C)cc3)n2)no1	-5%	-4%	-40%	1	10%	21
Cc1ccc(NC(=O)/C=C/c2ccccc2)c(Br)c1	·	·	·	·	-9%	·
O=C(COC(=O)c1cccc(S(=O)(=O)N2CCCC2)c1)Nc1ccc(Cl)cc1	·	·	·	·	7%	·
S=c1[nH]nc(Cc2ccccc2)n1-c1ccc(Cl)cc1	-16%	1%	9%	-2	2.8µM*	-17
Brc1cc2c(cc1COc1ccc(-c3nn[nH]n3)cc1)OCO2	-3%	-34%	-88%	30*	-1%	-49
Cc1ccc(SCn2nnc3ccccc3c2=O)c(C)c1	4%	-13%	-4%	51*	2%	118*
CC(CC(=O)N1CCc2ccccc21)c1ccccc1 (centres undefined)	2%	-11%	-72%	18*	-10%	36
Cc1c(C(=O)N2CCc3ccccc3C2)sc2nc(-c3ccccc3)cn12	3%	-18%	-41%	27*	1%	45*
c1ccc(-c2ccc3cnccc3n2)cc1	·	·	·	·	2%	·
COc1ccc(N2CC(C(=O)Nc3ccccc3-c3nc(-c4ccc(C)cc4)no3)CC2=O)cc1 (centres undefined)	·	·	·	·	4%	·
Cc1ccc(OCC(=O)Nc2nnc(SCc3cc(=O)c4ccccc4[nH]3)s2)cc1	·	·	·	·	28µM*	·

Assay outcomes from PubChem.
